Holding throughout (test): DAPPL (digital affinity profiling via proximity ligation, sequencing); 10 mM Tris-HCl pH 7.5, 50 mM NaCl, 1 mM DTT, 4% glycerol, room temperature, 30 min; GST-TFs on glutathione beads, 16-mer random dsDNA library, 0.1% formaldehyde crosslink after washing; high values mean tight binding
The target of one assay is T1, FLI1 (Homo sapiens, UniProt Q01543 1-452).
T1 sequence: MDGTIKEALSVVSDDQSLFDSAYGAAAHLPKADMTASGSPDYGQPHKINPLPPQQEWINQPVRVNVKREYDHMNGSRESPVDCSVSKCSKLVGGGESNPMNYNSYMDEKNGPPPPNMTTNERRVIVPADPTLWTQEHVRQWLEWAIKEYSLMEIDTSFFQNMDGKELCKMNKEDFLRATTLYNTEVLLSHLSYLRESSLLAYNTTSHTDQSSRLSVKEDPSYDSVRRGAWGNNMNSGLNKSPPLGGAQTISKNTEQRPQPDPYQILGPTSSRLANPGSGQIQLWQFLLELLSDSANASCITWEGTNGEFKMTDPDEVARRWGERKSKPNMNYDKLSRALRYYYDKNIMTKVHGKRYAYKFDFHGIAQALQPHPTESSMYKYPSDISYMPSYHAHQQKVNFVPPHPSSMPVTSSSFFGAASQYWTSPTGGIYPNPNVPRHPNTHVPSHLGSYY
The conditions noted are these: protein: recombinant; tags: N-terminal GST; dsDNA, one strand shown. In short, it runs like this:
(§1)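 Beads coated with glutathione captured GST-fused human transcription factors that had been expressed in yeast, and the factors were then given DNA barcodes and pooled with a tag-only sample. The pools were incubated with 200 nmole of a random double-stranded 16-mer DNA library in Tris/NaCl/DTT/glycerol buffer for 30 min at room temperature, washed, crosslinked with 0.1% formaldehyde and proximity-ligated with BsaI/T4 ligase at 37 °C for 1 h. PCR amplification and Illumina NextSeq500 sequencing came last. Binding signal is each hexamer's read frequency for a factor divided by its frequency for the tag-only sample.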

In a further assay the target is T2, ELK1 (Homo sapiens, UniProt P19419 1-428).
T2 sequence: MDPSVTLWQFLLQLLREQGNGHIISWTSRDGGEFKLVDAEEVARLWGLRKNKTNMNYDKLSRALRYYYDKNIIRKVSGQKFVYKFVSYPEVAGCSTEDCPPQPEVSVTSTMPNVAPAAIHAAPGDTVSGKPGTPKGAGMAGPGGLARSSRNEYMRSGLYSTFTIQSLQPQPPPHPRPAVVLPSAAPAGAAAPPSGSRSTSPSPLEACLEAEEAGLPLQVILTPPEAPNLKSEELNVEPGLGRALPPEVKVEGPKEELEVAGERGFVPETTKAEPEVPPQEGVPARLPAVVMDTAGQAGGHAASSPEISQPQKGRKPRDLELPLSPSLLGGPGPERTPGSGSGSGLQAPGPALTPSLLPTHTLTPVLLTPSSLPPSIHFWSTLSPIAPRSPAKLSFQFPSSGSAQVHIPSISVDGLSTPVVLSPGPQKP
As to conditions: protein: recombinant; tags: N-terminal GST; dsDNA, one strand shown. The method, boiled down: as §1

The next assay deals with T3, GABPA (Homo sapiens, UniProt Q06546 1-454).
T3 sequence: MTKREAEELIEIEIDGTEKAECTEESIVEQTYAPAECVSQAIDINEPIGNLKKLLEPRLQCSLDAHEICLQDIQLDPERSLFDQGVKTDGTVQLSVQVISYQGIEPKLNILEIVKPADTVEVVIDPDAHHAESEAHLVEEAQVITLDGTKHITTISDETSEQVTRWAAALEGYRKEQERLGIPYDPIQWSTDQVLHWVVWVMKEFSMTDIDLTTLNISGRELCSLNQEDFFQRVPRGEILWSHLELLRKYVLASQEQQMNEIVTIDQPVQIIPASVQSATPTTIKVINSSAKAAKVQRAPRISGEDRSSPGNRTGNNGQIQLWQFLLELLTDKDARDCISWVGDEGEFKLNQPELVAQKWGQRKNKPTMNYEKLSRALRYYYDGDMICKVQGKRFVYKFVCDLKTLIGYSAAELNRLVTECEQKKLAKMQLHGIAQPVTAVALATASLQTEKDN
The conditions noted are these: protein: recombinant; tags: N-terminal GST; dsDNA, one strand shown. The method, boiled down:
as §1

The target in another assay is T4, ERG (Homo sapiens, UniProt P11308 1-479).
T4 sequence: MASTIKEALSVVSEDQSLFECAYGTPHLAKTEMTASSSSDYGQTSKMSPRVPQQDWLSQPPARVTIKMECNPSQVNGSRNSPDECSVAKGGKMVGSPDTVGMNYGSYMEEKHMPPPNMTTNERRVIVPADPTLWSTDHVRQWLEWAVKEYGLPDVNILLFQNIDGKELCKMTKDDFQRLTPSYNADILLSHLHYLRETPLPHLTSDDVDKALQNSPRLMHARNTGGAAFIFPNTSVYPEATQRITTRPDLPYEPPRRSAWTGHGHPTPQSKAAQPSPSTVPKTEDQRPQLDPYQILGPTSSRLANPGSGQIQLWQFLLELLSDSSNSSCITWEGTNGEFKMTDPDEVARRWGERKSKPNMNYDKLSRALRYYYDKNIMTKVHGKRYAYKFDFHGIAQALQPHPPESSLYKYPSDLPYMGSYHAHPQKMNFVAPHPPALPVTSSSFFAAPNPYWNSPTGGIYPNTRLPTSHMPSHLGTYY
The conditions noted are these: protein: recombinant; tags: N-terminal GST; dsDNA, one strand shown. In short, it runs like this:
as §1

The target in the next assay is ELF1 (Homo sapiens, UniProt P32519 1-619). The conditions noted are these: protein: recombinant; tags: N-terminal GST; dsDNA, one strand shown. The method, boiled down:
as §1

The target of the next assay is T5, EHF (Homo sapiens, UniProt Q9NZC4 1-300).
T5 sequence: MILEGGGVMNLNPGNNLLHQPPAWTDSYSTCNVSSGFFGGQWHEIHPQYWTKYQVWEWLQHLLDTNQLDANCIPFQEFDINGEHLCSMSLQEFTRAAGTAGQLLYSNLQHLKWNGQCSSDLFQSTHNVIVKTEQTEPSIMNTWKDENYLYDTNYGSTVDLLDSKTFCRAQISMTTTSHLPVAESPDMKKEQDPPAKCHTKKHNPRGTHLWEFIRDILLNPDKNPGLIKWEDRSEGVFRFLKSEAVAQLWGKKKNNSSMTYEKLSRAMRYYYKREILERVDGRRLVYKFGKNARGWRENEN
As to conditions: protein: recombinant; tags: N-terminal GST; dsDNA, one strand shown. The method, boiled down: as §1

Another assay concerns the target SPI1 (Homo sapiens, UniProt P17947 1-270). As to conditions: protein: recombinant; tags: N-terminal GST; dsDNA, one strand shown. The method, boiled down: as §1
Another assay addresses SPIB (Homo sapiens, UniProt Q01892 1-262). As to conditions: protein: recombinant; tags: N-terminal GST; dsDNA, one strand shown. The method, boiled down:
as §1

The target in another assay is T6, ELK3 (Homo sapiens, UniProt P41970 1-407).
T6 sequence: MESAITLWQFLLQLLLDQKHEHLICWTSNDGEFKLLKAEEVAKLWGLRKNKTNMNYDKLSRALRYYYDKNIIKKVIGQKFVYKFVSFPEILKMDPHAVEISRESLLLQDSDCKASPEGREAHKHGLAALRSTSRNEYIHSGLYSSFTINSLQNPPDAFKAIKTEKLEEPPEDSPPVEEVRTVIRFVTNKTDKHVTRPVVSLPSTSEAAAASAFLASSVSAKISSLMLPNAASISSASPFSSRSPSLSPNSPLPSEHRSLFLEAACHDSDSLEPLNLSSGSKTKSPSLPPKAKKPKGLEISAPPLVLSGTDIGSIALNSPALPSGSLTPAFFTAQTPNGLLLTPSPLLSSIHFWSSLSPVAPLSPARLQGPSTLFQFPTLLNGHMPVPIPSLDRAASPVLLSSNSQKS
The conditions noted are these: protein: recombinant; tags: N-terminal GST; dsDNA, one strand shown. In short, it runs like this: as §1

A further assay deals with T7, FEV (Homo sapiens, UniProt Q99581 1-238).
T7 sequence: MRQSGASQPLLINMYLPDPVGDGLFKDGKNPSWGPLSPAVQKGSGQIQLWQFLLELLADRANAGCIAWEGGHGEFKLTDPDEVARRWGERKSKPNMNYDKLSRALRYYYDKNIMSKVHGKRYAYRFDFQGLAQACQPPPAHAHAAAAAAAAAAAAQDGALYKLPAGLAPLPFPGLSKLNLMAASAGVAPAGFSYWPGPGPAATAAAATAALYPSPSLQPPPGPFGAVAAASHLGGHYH
As to conditions: protein: recombinant; tags: N-terminal GST; dsDNA, one strand shown. The method, boiled down: as §1

Another assay deals with ETV5 (Homo sapiens, UniProt P41161 1-510). The conditions noted are these: protein: recombinant; tags: N-terminal GST; dsDNA, one strand shown. The method, boiled down:
as §1

Another assay addresses HSF1 (Homo sapiens, UniProt Q00613 1-529). As to conditions: protein: recombinant; tags: N-terminal GST; chain copies: 3; dsDNA, one strand shown. The method, boiled down: as §1
For the next assay, the target named is T8, SPIC (Homo sapiens, UniProt Q8N5J4 1-248).
T8 sequence: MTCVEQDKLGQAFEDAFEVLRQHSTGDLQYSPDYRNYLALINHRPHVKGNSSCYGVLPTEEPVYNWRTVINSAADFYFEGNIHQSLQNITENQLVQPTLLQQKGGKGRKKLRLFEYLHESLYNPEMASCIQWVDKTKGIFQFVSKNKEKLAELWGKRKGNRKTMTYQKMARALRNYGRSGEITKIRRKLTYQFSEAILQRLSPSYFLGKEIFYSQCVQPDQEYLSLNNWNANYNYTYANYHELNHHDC
The conditions noted are these: protein: recombinant; tags: N-terminal GST; dsDNA, one strand shown. In short, it runs like this:
as §1

A further assay concerns the target ELF4 (Homo sapiens, UniProt Q99607 1-663). As to conditions: protein: recombinant; tags: N-terminal GST; dsDNA, one strand shown. In short, it runs like this:
as §1

For the next assay, the target named is T9, ELF3 (Homo sapiens, UniProt P78545 1-371).
T9 sequence: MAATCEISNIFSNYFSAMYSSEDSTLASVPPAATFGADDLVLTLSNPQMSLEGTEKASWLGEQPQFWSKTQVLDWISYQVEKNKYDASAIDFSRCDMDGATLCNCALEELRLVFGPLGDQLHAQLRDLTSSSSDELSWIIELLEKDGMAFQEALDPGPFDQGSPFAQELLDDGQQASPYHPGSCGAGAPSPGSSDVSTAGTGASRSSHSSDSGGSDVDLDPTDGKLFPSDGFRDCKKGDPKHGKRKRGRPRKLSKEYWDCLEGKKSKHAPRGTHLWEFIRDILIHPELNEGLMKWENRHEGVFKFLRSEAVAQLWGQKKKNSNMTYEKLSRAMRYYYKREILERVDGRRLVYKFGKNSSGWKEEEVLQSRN
As to conditions: protein: recombinant; tags: N-terminal GST; dsDNA, one strand shown. In short, it runs like this: as §1

In another assay the target is CRX (Homo sapiens, UniProt O43186 1-299). The conditions noted are these: protein: recombinant; tags: N-terminal GST; dsDNA, one strand shown. In short, it runs like this: as §1
Sequence of CRX (O43186 whole entry): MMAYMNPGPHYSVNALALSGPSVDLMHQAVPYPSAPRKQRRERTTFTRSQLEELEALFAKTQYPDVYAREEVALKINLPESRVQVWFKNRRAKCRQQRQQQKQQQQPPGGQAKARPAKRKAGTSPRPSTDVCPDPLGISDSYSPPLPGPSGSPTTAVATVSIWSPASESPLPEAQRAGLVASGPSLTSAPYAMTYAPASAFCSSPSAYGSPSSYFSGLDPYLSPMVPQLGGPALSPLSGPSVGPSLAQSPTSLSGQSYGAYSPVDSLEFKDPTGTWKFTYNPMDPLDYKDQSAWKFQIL
A further assay deals with ETV1 (Homo sapiens, UniProt P50549 1-477). As to conditions: protein: recombinant; tags: N-terminal GST; dsDNA, one strand shown. In short, it runs like this:
as §1

This passage reports binding signal results from PMC7862700, “An all-to-all approach to the identification of sequence-specific readers for epigenetic DNA modifications on cytosine”.

Sequence of ELF1 (P32519 whole entry): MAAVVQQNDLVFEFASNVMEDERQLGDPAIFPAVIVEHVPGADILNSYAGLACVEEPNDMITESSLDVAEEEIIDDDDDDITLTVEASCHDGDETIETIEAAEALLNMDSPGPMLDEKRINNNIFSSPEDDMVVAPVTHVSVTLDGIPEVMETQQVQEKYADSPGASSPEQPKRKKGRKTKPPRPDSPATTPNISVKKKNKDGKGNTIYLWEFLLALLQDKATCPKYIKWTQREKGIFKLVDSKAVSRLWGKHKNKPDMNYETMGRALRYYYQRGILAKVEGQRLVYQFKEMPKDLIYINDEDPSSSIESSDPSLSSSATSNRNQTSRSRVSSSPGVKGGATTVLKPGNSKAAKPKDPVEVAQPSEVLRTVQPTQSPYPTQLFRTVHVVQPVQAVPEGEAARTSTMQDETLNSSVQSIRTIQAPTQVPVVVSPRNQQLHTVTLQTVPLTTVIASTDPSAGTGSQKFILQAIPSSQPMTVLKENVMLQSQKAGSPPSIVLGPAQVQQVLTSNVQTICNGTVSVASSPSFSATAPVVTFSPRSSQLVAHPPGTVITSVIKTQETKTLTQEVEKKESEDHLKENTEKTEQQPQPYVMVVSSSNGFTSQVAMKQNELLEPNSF
Sequence of ETV5 (P41161 whole entry): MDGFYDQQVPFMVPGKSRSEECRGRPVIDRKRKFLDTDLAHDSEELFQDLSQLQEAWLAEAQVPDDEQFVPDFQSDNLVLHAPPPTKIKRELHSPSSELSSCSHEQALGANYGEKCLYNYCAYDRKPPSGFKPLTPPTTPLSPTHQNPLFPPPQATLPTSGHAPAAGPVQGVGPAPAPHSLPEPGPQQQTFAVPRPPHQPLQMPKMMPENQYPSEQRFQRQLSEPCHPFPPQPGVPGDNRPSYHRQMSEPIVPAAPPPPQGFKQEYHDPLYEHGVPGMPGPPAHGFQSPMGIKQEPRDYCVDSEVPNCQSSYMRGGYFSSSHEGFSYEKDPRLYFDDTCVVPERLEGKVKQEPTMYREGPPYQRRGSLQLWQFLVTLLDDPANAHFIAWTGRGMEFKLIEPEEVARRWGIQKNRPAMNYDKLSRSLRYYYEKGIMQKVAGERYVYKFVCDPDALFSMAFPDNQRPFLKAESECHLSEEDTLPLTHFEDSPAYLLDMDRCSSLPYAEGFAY
Sequence of ELF4 (Q99607 whole entry): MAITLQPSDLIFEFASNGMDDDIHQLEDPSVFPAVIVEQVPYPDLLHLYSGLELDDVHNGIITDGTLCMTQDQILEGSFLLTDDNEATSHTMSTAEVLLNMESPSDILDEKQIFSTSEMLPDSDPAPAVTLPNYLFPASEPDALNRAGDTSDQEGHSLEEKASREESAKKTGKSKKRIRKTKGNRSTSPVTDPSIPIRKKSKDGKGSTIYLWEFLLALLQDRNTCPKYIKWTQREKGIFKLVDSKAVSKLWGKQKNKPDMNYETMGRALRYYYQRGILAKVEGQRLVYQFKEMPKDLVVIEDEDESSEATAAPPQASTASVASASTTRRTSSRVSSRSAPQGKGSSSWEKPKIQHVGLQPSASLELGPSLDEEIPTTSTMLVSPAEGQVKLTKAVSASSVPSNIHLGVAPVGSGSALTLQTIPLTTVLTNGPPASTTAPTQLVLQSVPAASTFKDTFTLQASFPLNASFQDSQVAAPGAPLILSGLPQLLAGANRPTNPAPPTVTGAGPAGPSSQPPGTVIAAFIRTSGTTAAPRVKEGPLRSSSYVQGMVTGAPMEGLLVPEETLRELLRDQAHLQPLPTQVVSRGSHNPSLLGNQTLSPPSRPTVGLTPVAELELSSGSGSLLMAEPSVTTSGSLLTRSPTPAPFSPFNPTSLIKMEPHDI
Sequence of SPIB (Q01892 whole entry): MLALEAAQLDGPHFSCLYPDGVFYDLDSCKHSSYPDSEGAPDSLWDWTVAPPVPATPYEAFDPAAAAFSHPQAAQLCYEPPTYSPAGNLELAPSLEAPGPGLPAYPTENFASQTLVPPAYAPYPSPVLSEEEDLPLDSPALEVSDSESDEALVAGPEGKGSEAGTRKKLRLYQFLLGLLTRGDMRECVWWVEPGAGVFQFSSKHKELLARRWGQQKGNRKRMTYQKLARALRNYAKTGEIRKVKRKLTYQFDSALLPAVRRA
Sequence of ETV1 (P50549 whole entry): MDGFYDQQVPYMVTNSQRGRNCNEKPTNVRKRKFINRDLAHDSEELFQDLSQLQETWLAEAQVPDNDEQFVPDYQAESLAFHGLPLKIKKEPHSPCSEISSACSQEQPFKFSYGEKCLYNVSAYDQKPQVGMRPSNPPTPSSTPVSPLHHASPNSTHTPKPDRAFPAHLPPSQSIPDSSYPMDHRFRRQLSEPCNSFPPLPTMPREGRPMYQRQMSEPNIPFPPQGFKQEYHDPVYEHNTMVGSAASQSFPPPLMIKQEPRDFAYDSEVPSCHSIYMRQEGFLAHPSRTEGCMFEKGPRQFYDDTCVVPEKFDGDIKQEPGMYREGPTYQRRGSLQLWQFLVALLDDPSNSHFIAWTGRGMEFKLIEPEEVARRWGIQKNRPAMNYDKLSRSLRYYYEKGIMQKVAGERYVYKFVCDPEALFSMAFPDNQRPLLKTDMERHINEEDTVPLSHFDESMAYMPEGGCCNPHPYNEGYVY
Sequence of HSF1 (Q00613 whole entry): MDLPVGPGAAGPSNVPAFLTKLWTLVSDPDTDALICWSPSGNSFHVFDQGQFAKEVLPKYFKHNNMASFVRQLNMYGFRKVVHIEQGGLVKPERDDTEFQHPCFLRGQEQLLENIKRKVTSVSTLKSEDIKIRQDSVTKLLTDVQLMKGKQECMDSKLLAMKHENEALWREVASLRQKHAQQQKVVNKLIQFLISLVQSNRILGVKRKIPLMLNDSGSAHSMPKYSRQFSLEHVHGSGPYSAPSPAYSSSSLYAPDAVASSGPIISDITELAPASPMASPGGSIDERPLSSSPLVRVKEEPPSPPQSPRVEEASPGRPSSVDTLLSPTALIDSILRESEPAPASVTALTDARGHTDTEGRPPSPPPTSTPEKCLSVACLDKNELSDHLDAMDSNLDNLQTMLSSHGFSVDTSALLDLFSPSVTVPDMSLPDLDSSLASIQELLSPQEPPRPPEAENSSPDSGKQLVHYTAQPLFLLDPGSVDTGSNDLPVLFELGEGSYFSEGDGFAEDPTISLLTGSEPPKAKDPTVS

Consider TGGAAA, for which the binding signal in the assay with FLI1 was 1.09 fold enrichment (6-mer frequency, TF over GST control); with ELK1 it was 1.12 fold enrichment (6-mer frequency, TF over GST control); with GABPA, 1.19 fold enrichment (6-mer frequency, TF over GST control); in the assay with ERG it was 1.11 fold enrichment (6-mer frequency, TF over GST control); in the assay with ELF1 it was 1.04 fold enrichment (6-mer frequency, TF over GST control); in the assay with EHF it was 1.1 fold enrichment (6-mer frequency, TF over GST control). The binding signal with SPI1 was 1.16 fold enrichment (6-mer frequency, TF over GST control); with SPIB, 1.17 fold enrichment (6-mer frequency, TF over GST control); with ELK3, 1.15 fold enrichment (6-mer frequency, TF over GST control); in the assay with FEV, 1.03 fold enrichment (6-mer frequency, TF over GST control); with ETV5, 1.14 fold enrichment (6-mer frequency, TF over GST control); with HSF1, 2.23 fold enrichment (6-mer frequency, TF over GST control). For the same sequence, the binding signal in the assay with SPIC is 1.17 fold enrichment (6-mer frequency, TF over GST control); with ELF4 it was 1.12 fold enrichment (6-mer frequency, TF over GST control); with ELF3, 1.15 fold enrichment (6-mer frequency, TF over GST control); in the assay with CRX it was 1.23 fold enrichment (6-mer frequency, TF over GST control); in the assay with ETV1, 1.11 fold enrichment (6-mer frequency, TF over GST control).
